Screening data (PubChem)
This excerpt belongs to a sample that is enriched for hits.
VHR inh color: inhibitors of human VHR1 phosphatase (DUSP3) | recombinant VHR phosphatase, colorimetric substrate read-out | inhibition, % at 20 µM | 50,000 compounds, 0.7% hits | AID 1992; in the data active means inhibition above about 60%
Target sequence (P51452 whole entry, looked up): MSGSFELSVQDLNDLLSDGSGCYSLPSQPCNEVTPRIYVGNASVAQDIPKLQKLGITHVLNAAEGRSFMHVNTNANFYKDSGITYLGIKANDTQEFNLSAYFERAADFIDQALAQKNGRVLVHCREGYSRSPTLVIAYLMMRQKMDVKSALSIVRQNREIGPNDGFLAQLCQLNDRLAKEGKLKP
* = called active by the depositor.

SMILES	VHR inh color
CC(=O)NC1=NC(=O)/C(=C\c2ccc(-c3ccc(C(=O)O)cc3)o2)S1	7
COc1cccc(NC(=O)C2(C)CC3c4ccccc4C2c2ccccc23)c1 (stereo unspecified)	-16
O=C(Nc1cccnc1)c1cccc2c(Br)cccc12	-65
O=C(Nc1ccccc1)N1CCN(Cc2ccc3c(c2)OCO3)CC1	101*
CCCC1=NN2C(=N)/C(=C/c3ccc(-c4ccc([N+](=O)[O-])cc4Br)o3)C(=O)N=C2S1	111*
Cc1cccc(NC(=O)CCCOc2ccccc2)c1	-6
O=C1C(Cl)=CC(=NS(=O)(=O)c2ccccc2)C=C1Br	72*
CCOC(=O)C1=C(O)/C(=C/c2ccc(C)o2)SC1=Nc1ccccc1	-3
O=C(COc1ccc2ccccc2c1)N1CCN(Cc2ccc3c(c2)OCO3)CC1	6
CCOC(=O)c1c(NC(=O)c2ccc(OC)c(OC)c2)sc(C(=O)N(CC)CC)c1C	-6
CCCCOc1cccc(C(=O)Nc2ccc(C(=O)OCCC)cc2)c1	-8
Cc1ccc(C(=O)Nc2sc3c(c2C(=O)N2CCC(C)CC2)CCCC3)cc1	87*
O=C(O)C1C2CC/C=C\CC/C=C/CCC21 (stereo unspecified)	18
COC(=O)c1ccc(C2Nc3cc(C)c(C)cc3NC3=C2C(=O)CC(C)(C)C3)cc1 (stereo unspecified)	6
CSc1ccc(C2NC(=O)CCC2[N+](=O)[O-])cc1 (stereo unspecified)	100*
COc1ccc(CN2CCN(Cc3ccc4ccccc4c3)CC2)c(OC)c1	18
COc1cccc(NC(=O)C2C3CCC4C(CCC32)C4(Cl)Cl)c1 (stereo unspecified)	2
O=C(Cc1ccc(Cl)cc1)Nc1ccc(Nc2ccccc2)cc1	-19
O=C(O)CN1C(=O)/C(=C/c2c(Cl)cccc2Cl)SC1=S	-20
Cc1cccc(C(=O)Nc2c(C(=O)N(C)C)cnn2-c2ccccc2)c1	70*
O=C(COc1ccc(Cl)cc1Cl)OCc1ccccc1	-7
CCC(CO)N=Cc1c(O)n(-c2c(Cl)cccc2Cl)c2ccccc12 (stereo unspecified)	98*
C=CCN1C(=O)/C(=C\c2ccc(-c3cc([N+](=O)[O-])ccc3C)o2)C(=O)NC1=S	74*
CSc1nnc2c(n1)OC(c1ccc(OCc3ccccc3)cc1)Nc1ccccc1-2 (stereo unspecified)	-21
O=C(O)CCN1C(=O)/C(=C/c2ccc(-c3ccc([N+](=O)[O-])cc3)o2)SC1=S	-6
SMILES	VHR inh color
CCOC(=O)c1[nH]c2c([N+](=O)[O-])cc(C)cc2c1C	-6
CCCOC(=O)c1ccc(NC(=O)c2cc(Cl)c(OC)c(Cl)c2)cc1	-11
CCn1c(O)c(N=NC(=O)c2ccccc2Cl)c2ccccc21	-10
NC(=O)C(=O)Nc1cccc2ccccc12	0
O=C(Cc1ccc([N+](=O)[O-])cc1)N1N=C(c2cccnc2)CC1(O)C(F)(F)F (stereo unspecified)	5
Cc1ccc(C(=O)Nc2sc3c(c2C(=O)N2CCCCCC2)CCC(C)C3)cc1 (stereo unspecified)	3
O=C(O)c1cc(-c2cn[nH]c2-c2ccccc2)nc2ccc3ccccc3c12	110*
COC(=O)CN1C(=O)/C(=C\c2ccc(Cl)cc2)SC1=S	2
COc1cccc(OCCOc2c(Cl)cc(/C=C3/SC(=S)NC3=O)cc2OC)c1	-18
CCOc1ccc(NC(=O)c2c(NC(=O)CCC(=O)O)sc3c2CCC(C)C3)cc1 (stereo unspecified)	-29
COc1ccc(NC(=O)COC(=O)C(CCSC)NC(=O)c2ccccc2)cc1 (stereo unspecified)	-38
N#C/C(=C\c1ccc(-c2ccc(Cl)c(Cl)c2)o1)C(N)=O	70*
CCNC(=O)c1ccc(Cl)cc1Cl	0
CCc1c(C)sc(NC(=O)c2ccc(Cl)cc2)c1C(N)=O	-6
CC(=O)NC1=NC(=O)/C(=C/c2ccc(C)cc2)S1	-2
COc1ccc(-c2nc3cc(N)ccc3o2)cc1OC	-1
O=c1[nH]c(=O)n(-c2ccccc2Cl)c(O)c1C=C1C=CC=N1	2
C(=N\Nc1nc(N2CCOCC2)nc(N2CCOCC2)n1)/c1ccc2c(c1)OCO2	-19
N#C/C(=C\c1ccc(-c2cccc(C(F)(F)F)c2)o1)C(N)=O	-8
Cc1ccc(C(=O)NCc2ccccc2)cc1S(=O)(=O)N1CCOCC1	22
O=[N+]([O-])c1ccc(Cl)cc1NCc1ccccc1	5
Cc1ccnc(NC(=O)C(c2ccccc2)c2ccccc2)c1	-30
O=C1C(=Cc2ccc(I)o2)C(=O)c2ccccc21	4
CN(C)NC1S/C(=C/C(=O)O)C(=O)N1c1ccccc1 (stereo unspecified)	-42
Cc1ccc(S(=O)(=O)Oc2cccc(/C=C3/SC(=S)N(C)C3=O)c2)cc1	1
CCCCOc1ccc(S(=O)(=O)N(CC)CC)cc1	-25
